HTR2A ag – agonists of mouse serotonin 5-HT2A receptor (HTR2A); CHO-K1 mHTR2A beta-arrestin complementation, luminescence; percent of 30 µM serotonin response; 360,000 compounds, 0.66% hits; AID 624169; P35363; activation, % at 7.6 µM;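 active = activation above a run cutoff, the mean activation of all tested compounds plus 3 SD, cut at about 14% in these data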
Target sequence (P35363 whole entry, looked up): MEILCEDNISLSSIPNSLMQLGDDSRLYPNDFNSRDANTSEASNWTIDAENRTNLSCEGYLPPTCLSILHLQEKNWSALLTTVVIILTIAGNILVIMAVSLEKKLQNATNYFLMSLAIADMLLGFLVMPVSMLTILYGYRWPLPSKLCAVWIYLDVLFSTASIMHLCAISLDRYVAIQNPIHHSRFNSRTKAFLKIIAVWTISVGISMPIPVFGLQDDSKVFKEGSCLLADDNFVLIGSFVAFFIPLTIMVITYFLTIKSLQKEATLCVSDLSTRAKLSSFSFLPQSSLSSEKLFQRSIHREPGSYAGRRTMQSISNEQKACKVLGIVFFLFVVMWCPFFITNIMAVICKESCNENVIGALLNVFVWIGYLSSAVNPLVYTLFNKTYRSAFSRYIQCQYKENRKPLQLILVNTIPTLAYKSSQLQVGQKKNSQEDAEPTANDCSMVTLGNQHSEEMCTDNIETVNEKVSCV
OPRM1-OPRD1 inv – mu-delta opioid heterodimer inverse agonism. AID 504357. inhibition, % at 9.3 µM. 340,000 compounds, 0.21% hits. P35372+P41143. cell-based MOR-DOR heterodimer luminescence; in the data active = inhibition above about 22%, passing the limit was not always enough
HTR5A ag – HTR5A agonism, opioid heterodimer counter-screen. 340,000 compounds, 0.61% hits. P47898. activation, % at 9.3 µM. HTR5A agonist assay, luminescence, cell-based; in the data active = activation mostly above about 9.5%, no sharp cut-off; inactive = mostly below about 7.6%
HTR5A inv ag – inverse agonist of human HTR5A in OPRM1-OPRD1 counter-screen; P47898; HTR5A cell line, luminescence, inverse agonism; inhibition, % at 9.3 µM; 340,000 compounds, 0.083% hits; AID 504634; in the data active = inhibition mostly above about 23%, no sharp cut-off; inactive = mostly below about 18%
MOR-DOR ag – agonists of human mu-delta opioid receptor heterodimerization | activation, % at 9.3 µM | cells, OPRM1-OPRD1 heterodimerization, luminescence | 340,000 compounds, 0.3% hits | AID 504326; in the data active = activation above about 18%
sPLA2-III inh – Blocks human group III sPLA2 activity. inhibition, % at 12.2 µM. Q9NZ20. QFRET BODIPY PC-A2 liposome hydrolysis, fluorescence. 370,000 compounds, 0.56% hits;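 active = inhibition above mean plus 3 SD of compounds lying within the high and low control bounds, cut at about 19% in these data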
Hits are given with their value; - = inactive; . = no result given. Sampled rows, rich in hits. Any-hit rate of the full collection: about 2.2%.

SMILES | HTR2A ag | OPRM1-OPRD1 inv | HTR5A ag | HTR5A inv ag | MOR-DOR ag | sPLA2-III inh
CCOc1[nH]n(-c2ccccc2)c(=O)c1C=Nc1ccccc1 | - | - | 13 | - | - | -
Clc1ccccc1CN1CCSCC1 | - | - | - | - | - | -
Cc1ccc(NC(=S)NNC(=O)c2cccc([N+](=O)[O-])c2)cc1Cl | - | - | - | - | - | -
CC(c1ccccc1)C1CC(=O)N(c2ccccc2)C1=O (stereo unspecified) | - | 35.4 | - | 36.1 | - | -
COc1cc(C2c3cc4c(cc3OC(NCCc3ccccc3)C2C)OCO4)cc(OC)c1OC (stereo unspecified) | - | - | 11 | - | - | -
N#CC(C#N)=C1C=CC=CN1/C(=C\c1ccco1)C(=O)c1ccc(Br)cc1 | - | 29.1 | - | - | - | -
C=CCNC(=S)NNC(=O)c1cccc(Br)c1 | - | - | - | - | - | -
CCCCN=C(N)NC(=O)c1ccccc1 | . | . | . | . | . | -
O=C(CN1CCOCC1)Nc1cccc(Cl)c1Cl | - | - | - | - | - | -
N=c1n(Cc2ccccc2)c2ccccc2n1CC(O)COc1ccc(Cl)cc1Cl (stereo unspecified) | - | - | 31 | - | 31 | -
Cc1cc(=O)[nH]c(SCC(=O)Nc2ccc(Br)cn2)n1 | - | - | 13 | - | - | -
CN(C)CCNC(=O)c1cc2c(s1)-c1ccc(Cl)cc1SC2 | - | - | 51 | - | 38 | -
CC(C)(C)NC(=O)/C(=C/c1ccco1)c1ccccc1 | - | - | - | - | - | -
COc1ccc(-c2ccc3c(c2)S(=O)(=O)c2cccc(C(=O)NC[C@@H]4CCCO4)c2C3=O)cc1OC | 15 | - | - | - | - | -
COc1cc2c3c(c1)C(C)=CC(C)(C)N3C(=O)C2=O | - | - | - | - | - | -
CCC(CC)C(=O)c1c[nH]c(C(=O)NCCc2ccccn2)c1 | - | - | 13 | - | - | -
CCOc1cc(C)c(S(=O)(=O)Nc2ccc(Cl)cn2)cc1C | - | - | 14.0 | - | - | -
O=C(c1ccco1)N1C(=O)c2cccc3cccc1c23 | - | - | - | - | - | -
Cc1ccc(NC(=O)COc2cccc3c2OC(C)(C)C3)c(O)c1 | - | - | 13.4 | - | - | -
Cc1ccccc1C(=O)NNC(=O)c1cc(N)cc([N+](=O)[O-])c1 | - | - | - | - | - | -
Cc1ccc(CSc2sc(C(=O)c3ccccc3)c(N)c2C#N)cc1 | - | - | - | - | - | -
CC(C)(C)c1cc(CCC(=O)NN)cc(C(C)(C)C)c1O | - | - | 12.0 | - | - | -
O=C(Nc1ccc(Cl)cc1)/C(=C/c1cccc(O)c1)c1nc2ccccc2s1 | - | - | 11.3 | - | - | -
Cc1csc(=O)n1CC(=O)OCc1nnc(-c2ccc(Cl)cc2)o1 | - | - | - | - | - | -
CCOc1cc(CNCc2cccnc2)cc(Br)c1OCC(N)=O | - | - | 10.1 | - | - | -
SMILES | HTR2A ag | OPRM1-OPRD1 inv | HTR5A ag | HTR5A inv ag | MOR-DOR ag | sPLA2-III inh
O=C(OCc1ccccc1)c1ccc(NCc2cc(O)ccc2O)cc1 | - | - | - | - | - | 26
CCCCCCn1cnc2c(c1=O)c1nc3ccccc3nc1n2/N=C/c1ccco1 | - | - | - | - | - | -
CCCC(=O)NC(c1cccc([N+](=O)[O-])c1)c1ccc2cccnc2c1O (stereo unspecified) | - | . | . | . | . | 22.0
N/C(=N\OC(=O)c1ccc(Cl)cc1)c1cccnc1 | - | - | 13.6 | - | - | -
CC1CCCC(C)N1NC(=O)Cc1ccccc1 (stereo unspecified) | - | - | 9.7 | - | - | -
CC(C)n1nc(C(=O)OCC(=O)c2c[nH]c3ccccc23)c2ccccc2c1=O | - | - | 10 | - | - | -
COc1ccc(N(C(=O)c2snc(C(N)=O)c2N)C(C(=O)NC2CCCC2)c2cccs2)cc1OC (stereo unspecified) | - | - | - | - | - | -
O=C(O)C1C2CCC(C2)C1C(=O)NCCc1ccccc1 (stereo unspecified) | - | - | 9.4 | - | - | -
N/C(Cc1ccc(Cl)cc1)=N\OC(=O)c1ccc2ccccc2c1 | - | - | 34 | - | 27 | -
Cc1cc2c(=Cc3ccc(N(C)C)cc3)c3ccccc3n2[n+]1C | - | - | - | - | - | -
Cc1ccc(S(=O)(=O)N2CCCC2C(=O)N2CCc3ccccc3C2)cc1C (stereo unspecified) | . | . | . | . | . | -
CC1(C)Oc2ccc3ccc(=O)oc3c2/C(=C/O)C1=O | - | - | 14 | - | - | -
CCc1ccccc1NS(=O)(=O)c1ccc(OC)c2ncccc12 | - | - | 9.2 | - | - | -
COc1cc(S(=O)(=O)NCc2cccnc2)c(OC)cc1Br | - | - | 10.0 | - | - | -
Cc1cccc(NC(=S)N=Nc2c(O)n(CN3CCOCC3)c3ccccc23)c1C | - | - | - | - | - | 22.6
CCc1ccc(CCNC(=O)OC2CC3CC2[C@H]2CCCCN2C3)cc1 (stereo partly specified) | . | . | . | . | . | -
COc1ccc(CN2C(=O)[C@]3(NCCc4c3[nH]c3ccc(OC)cc43)c3cc(Br)ccc32)cc1 | . | . | . | . | . | -
Cc1c(C(C)(C)O)[nH]c2cc(C(F)(F)F)ccc12 | - | - | - | - | - | -
O=C1CCc2ccccc2N1 | - | - | - | - | - | -
COCCOC(=O)c1c(C)n(C)c2ccc(OC(=O)c3c(OC)cccc3OC)cc12 | - | - | 10.7 | - | - | -
OCC1OC(C(N=Nc2ccccc2)=NNc2ccccc2)C(O)C1O (stereo unspecified) | . | . | . | . | . | 20
Nc1cc(N)nc(SCC(=O)NCCC2=CCCCC2)n1 | - | - | - | - | - | -
CC(=O)N1CCN(c2ccc(N3CCN(C(C)=O)[C@@H](C)C3)c(C)c2)[C@@H](C)C1 | . | . | . | . | . | -
CN1CCN(C(c2ccc(Br)cc2)c2cc(Cl)c3cccnc3c2O)CC1 (stereo unspecified) | - | - | - | - | - | 20
Cc1nc(SCC(=O)N2CCOCC2)c2c(=O)n(C)c(=O)n(CC(C)C)c2n1 | - | - | - | - | - | -
CCOc1cccc(/C=N\NC(=O)c2cnccn2)c1O | . | . | . | . | . | -
